Experimental data reported in PubChem BioAssay (EPA / NIEHS).
“And” between values parts separate entries of the source, which are not always exact repeats. Equal entries are not always repeated. Inconclusive results are not listed. Some structures have more than one record in an assay (separate samples or runs), and their calls can disagree. The source made the active and inactive calls. How the source made its calls, unless noted: active means hit-call score of the fitted dose curve at least 0.9, where 1 is the maximum; inactive means score below 0.9.

What was measured:
[1] = molecular target: human Vitamin D Receptor (VDR), VDR (gene 7421) (UniProt P11473); assay: ATG_VDR_TRANS: Attagene TRANS-FACTORIAL HepG2 Assay for human Vitamin D Receptor (VDR) (AID 2283022; active means hit-call score of the fitted dose curve at least 0.9, where 1 is the maximum)
Procedure, shortened: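 HepG2 cells were transiently transfected with multiple GAL4-UAS reporter units, so signal reflects exogenous chimeric receptor-Gal4 activity. After 24 h compound exposure, reporter mRNA was measured by RT-PCR, fluorescent labelling and capillary electrophoresis, fitted for gain of signal versus DMSO.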

[2] = read-out: Interleukin-8 (IL8), CXCL8 (gene 3576); assay: BSK_3C_IL8: BioMAP Diversity Plus: 3C Assay for Interleukin-8 (IL8) Biomarker Activity (AID 2283020); details: primary human endothelial cells (HUVEC); actives raise or lower the signal
Procedure, shortened: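 Endothelial primary cells of human umbilical vein origin are dosed with chemical; after 24 h the IL-8 biomarker is measured by ELISA, and concentration–response is fitted in both directions versus DMSO.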

[3] = read-out: Monokine induced gamma interferon (MIG), CXCL9 (gene 4283); assay: BSK_3C_MIG: BioMAP Diversity Plus: 3C Assay for Monokine induced gamma interferon (MIG) Biomarker Activity (AID 2283021); details: primary human endothelial cells (HUVEC); actives raise or lower the signal
Procedure, shortened: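 Endothelial primary cells (human umbilical vein) are dosed with test chemical in the 3C system. MIG levels are measured by ELISA at 24 h and fitted in both directions relative to DMSO.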

[4] = BSK_3C_SRB: Viability Assessment in the BioMAP Diversity Plus: 3C Assay (AID 2283023); details: primary human endothelial cells (HUVEC);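 further: fitted both ways against DMSO so a hit may be signal rise or drop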
Procedure, shortened: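 Primary human umbilical vein endothelial cells in the 3C system were read 24 h after compound dosing. Total protein was stained with 0.1% sulforhodamine B after 10% TCA fixation and read at 560 nm, with bidirectional fitting against DMSO as baseline.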

[5] = BSK_4H_SRB: Viability Assessment in the BioMAP Diversity Plus: 4H Assay (AID 2283027); details: primary human endothelial cells (HUVEC);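 further: cells exposed to compound for 24 h before staining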;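 on AC50: curves fitted both ways versus DMSO so AC50 may be loss or gain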
Procedure, shortened: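 HUVEC, 24 h post-dose; 10% TCA fix, 0.1% SRB stain, A560 nm. Total protein = overt cytotoxicity, parallel to biomarker read. Bidirectional fit vs DMSO baseline.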

[6] = BSK_BE3C_SRB: Viability Assessment in the BioMAP Diversity Plus: BE3C Assay (AID 2283028); details: primary human bronchial epithelial cells
Procedure, shortened: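 Human primary bronchial epithelial cells were exposed to test chemicals for 24 h. Total protein in parallel cultures was then measured by staining with 0.1% sulforhodamine B after 10% TCA fixation, with absorbance read at 560 nm. Activity was fitted bidirectionally against DMSO.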

[7] = read-out: Thrombomodulin, THBD (gene 7056); assay: BSK_3C_Thrombomodulin: BioMAP Diversity Plus: 3C Assay for Thrombomodulin Biomarker Activity (AID 2283029); details: primary human endothelial cells (HUVEC); actives raise or lower the signal
Procedure, shortened: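 Endothelial cells from umbilical vein are dosed with test chemical and incubated 24 h. Thrombomodulin is then quantified by ELISA, with DMSO serving as negative control and activity baseline.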

[8] = read-out: Urokinase-type plasminogen activator receptor (uPAR), PLAUR (gene 5329); assay: BSK_4H_uPAR: BioMAP Diversity Plus: 4H Assay for Urokinase-type plasminogen activator receptor (uPAR) Biomarker Activity (AID 2283030); details: primary human endothelial cells (HUVEC); actives raise or lower the signal
Procedure, shortened: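 Primary human umbilical vein endothelial cells were exposed to chemical for 24 h before cell-surface uPAR was quantified by ELISA. Activity was fitted bidirectionally against the DMSO negative control baseline.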

[9] = read-out: Vascular endothelial growth factor receptor 2 (Homo sapiens) (UniProt P35968); assay: BSK_4H_VEGFRII: BioMAP Diversity Plus: 4H Assay for Vascular endothelial growth factor receptor 2 (VEGFR2) Biomarker Activity (AID 2283031); details: primary human endothelial cells (HUVEC); actives raise or lower the signal
Procedure, shortened: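 Primary human umbilical vein endothelial cells in the BioMAP 4H system were dosed with test chemical, and 24 h later VEGFRII was measured by ELISA. Activity was fitted bidirectionally against DMSO as negative control and baseline.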

[10] = read-out: Human Leukocyte Antigen - DR isotype (HLADR), HLA-DRA (gene 3122); assay: BSK_BE3C_HLADR: BioMAP Diversity Plus: BE3C Assay for Human Leukocyte Antigen - DR isotype (HLADR) Biomarker Activity (AID 2283032); details: primary human bronchial epithelial cells; actives raise or lower the signal
Procedure, shortened: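 Chemicals are dosed onto BE3C bronchial epithelial cultures of human origin and left 24 h. HLA-DR is then measured by ELISA, and the endpoint is fitted in both directions using DMSO as the activity baseline.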

[11] = read-out: Vascular cell adhesion molecule 1 (VCAM1), VCAM1 (gene 7412); assay: BSK_4H_VCAM1: BioMAP Diversity Plus: 4H Assay for Vascular cell adhesion molecule 1 (VCAM1) Biomarker Activity (AID 2283033); details: primary human endothelial cells (HUVEC); actives raise or lower the signal;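 further: cell-surface VCAM-1 protein measured by ELISA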
Procedure, shortened: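 Chemicals are added to primary human umbilical vein endothelial cells. After 24 h, VCAM-1 levels are measured by ELISA. Values come from bidirectional fitting referenced to DMSO.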

[12] = read-out: Interferon-gamma inducible Protein 10 (IP10), CXCL10 (gene 3627); assay: BSK_BE3C_IP10: BioMAP Diversity Plus: BE3C Assay for Interferon-gamma inducible Protein 10 (IP10) Biomarker Activity (AID 2283034); details: primary human bronchial epithelial cells; actives raise or lower the signal
Procedure, shortened: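 IP-10 quantified by ELISA serves as the endpoint. Cells: primary human bronchial epithelium, read 24 h after compound addition. Activity is derived by bidirectional fitting with DMSO as negative control.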

[13] = read-out: Plasminogen activator inhibitor-1 (PAI1), SERPINE1 (gene 5054); assay: BSK_BE3C_PAI1: BioMAP Diversity Plus: BE3C Assay for Plasminogen activator inhibitor-1 (PAI1) Biomarker Activity (AID 2283037); details: primary human bronchial epithelial cells; actives raise or lower the signal
Procedure, shortened: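 Values derive from bidirectional fitting against DMSO baseline of PAI-1 levels, measured by ELISA in human bronchial epithelial cells 24 h after compound addition.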

[14] = read-out: urokinase plasminogen activator (uPA), PLAU (gene 5328); assay: BSK_BE3C_uPA: BioMAP Diversity Plus: BE3C Assay for urokinase plasminogen activator (uPA) Biomarker Activity (AID 2283038); details: primary human bronchial epithelial cells; actives raise or lower the signal;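 further: uPA protein level quantified by ELISA in cell cultures; uPA read one day after compound addition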
Procedure, shortened: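 Human primary bronchial epithelial cells were exposed to chemical for 24 h, then uPA levels were measured by ELISA. Responses were fitted bidirectionally against DMSO as negative control and baseline. Parallel SRB staining of total protein gauged overt cytotoxicity.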

[15] = read-out: Urokinase-type plasminogen activator receptor (uPAR), PLAUR (gene 5329); assay: BSK_BE3C_uPAR: BioMAP Diversity Plus: BE3C Assay for Urokinase-type plasminogen activator receptor (uPAR) Biomarker Activity (AID 2283039); details: primary human bronchial epithelial cells; actives raise or lower the signal;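 further: cells exposed to compound for one day before measurement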
Procedure, shortened: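 Steps: dose human primary bronchial epithelial cells, incubate 24 h, measure uPAR by ELISA, then fit gain- or loss-of-signal response bidirectionally relative to DMSO.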

[16] = BSK_3C_Vis: BioMAP Diversity Plus: 3C Assay for Morphology Visualization (AID 2283025); details: primary human endothelial cells (HUVEC);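 further: fitted both ways so gain or loss versus DMSO counts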
Procedure, shortened: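 Morphology read by light microscopy serves as a background control for the multiplexed 3C assay in human umbilical vein endothelial cells, taken 24 h after dosing, with DMSO as the negative control and bidirectional curve fitting.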

[17] = read-out: Monokine induced gamma interferon (MIG), CXCL9 (gene 4283); assay: BSK_BE3C_MIG: BioMAP Diversity Plus: BE3C Assay for Monokine induced gamma interferon (MIG) Biomarker Activity (AID 2283035); details: primary human bronchial epithelial cells; actives raise or lower the signal;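 further: MIG protein measured by ELISA in BE3C cultures after 24 h of dosing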
Procedure, shortened: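 Dose cells (human primary bronchial epithelial), incubate 24 h, quantify MIG by ELISA, then fit concentration–response in both directions relative to DMSO control.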

[18] = read-out: Transforming growth factor beta 1 (TGFb1), TGFB1 (gene 7040); assay: BSK_BE3C_TGFb1: BioMAP Diversity Plus: BE3C Assay for Transforming growth factor beta 1 (TGFb1) Biomarker Activity (AID 2283036;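 further: TGF-b1 protein level measured by ELISA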); details: primary human bronchial epithelial cells; actives raise or lower the signal
Procedure, shortened: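 Bronchial epithelial primary cells are treated with test chemical, then TGF-b1 is quantified by ELISA after 24 hours. Values derive from bidirectional fitting against DMSO, with cytotoxicity checked by SRB staining in parallel cultures.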

human Vitamin D Receptor (VDR), VDR (gene 7421), sequence (P11473 whole entry, looked up, the tested form may be a part): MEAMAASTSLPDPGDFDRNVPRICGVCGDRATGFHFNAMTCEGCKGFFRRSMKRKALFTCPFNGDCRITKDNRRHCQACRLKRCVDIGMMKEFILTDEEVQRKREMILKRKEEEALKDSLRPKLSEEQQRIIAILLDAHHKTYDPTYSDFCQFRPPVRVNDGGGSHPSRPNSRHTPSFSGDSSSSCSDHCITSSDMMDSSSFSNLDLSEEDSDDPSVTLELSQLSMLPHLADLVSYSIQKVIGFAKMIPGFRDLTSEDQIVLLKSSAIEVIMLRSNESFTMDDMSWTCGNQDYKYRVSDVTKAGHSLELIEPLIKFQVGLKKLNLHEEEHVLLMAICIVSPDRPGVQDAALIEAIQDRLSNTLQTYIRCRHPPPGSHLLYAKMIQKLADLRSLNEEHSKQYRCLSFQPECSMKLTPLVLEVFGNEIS

## CCCCOCCOC(=O)c1ccccc1C(=O)OCCOCCCC
[1]
  outcome: inactive

## CC(C)COC(=O)c1ccccc1O
[1]
  outcome: inactive

## O=S(=O)(O)CCCN1CCOCC1
[1]
  outcome: inactive

## NNC(=O)OCc1ccccc1
[1]
  outcome: inactive

## O=C(O)C(F)(F)C(F)(F)C(F)(F)C(F)(F)C(F)(F)C(F)(F)C(F)(F)C(F)F
[2]
  outcome: inactive
[3]
  outcome: inactive
[4]
  outcome: inactive
[5]
  outcome: inactive
[6]
  outcome: inactive
[7]
  outcome: inactive
[8]
  outcome: inactive
[9]
  outcome: inactive
[10]
  AC50: 12.5 µM (active) and 3.23 µM (active)
[11]
  outcome: inactive
[12]
  AC50: 30 µM (active) and 38.3 µM (active)
[13]
  outcome: inactive
[14]
  outcome: inactive
[15]
  outcome: inactive

## CC(C)COC(=O)c1ccccc1
[1]
  outcome: inactive

## CC(=O)CC(=O)N(C)C
[1]
  outcome: inactive

## CCCc1ccc(N)cc1
[1]
  outcome: inactive

## COc1ccc(OC)cc1
[1]
  outcome: inactive

## CCCO
[1]
  outcome: inactive

## c1ccc(OCCOc2ccccc2)cc1
[2]
  outcome: inactive
[3]
  outcome: inactive
[4]
  outcome: inactive
[5]
  outcome: inactive
[6]
  outcome: inactive
[7]
  outcome: inactive
[8]
  outcome: inactive
[9]
  outcome: inactive
[10]
  outcome: inactive
[11]
  outcome: inactive
[12]
  outcome: inactive
[13]
  outcome: inactive
[15]
  outcome: inactive

## CC(C)=CC(=O)O
[1]
  outcome: inactive

## CCCC1CCC(=O)CC1
[1]
  outcome: inactive

## CCCC[N+](C)(CCCC)CCCC
[1]
  outcome: inactive

## CC(=O)CCc1ccc(O)cc1
[1]
  outcome: inactive

## NC(=O)c1cccnc1
[1]
  outcome: inactive

## CC1=CC[C@@H]2C[C@H]1C2(C)C
[1]
  outcome: inactive

## C=C(C)C(=O)OCCN(C)C
[1]
  outcome: inactive

## COc1ccc2[nH]cc(CCNC(C)=O)c2c1
[1]
  outcome: inactive

## COc1ccc(N)c(C)c1
[1]
  outcome: inactive

## CC(C)(CO)CO
[2]
  outcome: inactive
[3]
  outcome: inactive
[4]
  outcome: inactive
[5]
  outcome: inactive
[6]
  outcome: inactive
[7]
  outcome: inactive
[8]
  outcome: inactive
[9]
  outcome: inactive
[10]
  outcome: inactive
[11]
  outcome: inactive
[12]
  AC50: 5.62 µM (active)
  outcome: inactive
[13]
  outcome: inactive
[15]
  outcome: inactive

## C=COCC1CCC(COC=C)CC1 (centres undefined)
[1]
  outcome: inactive

## CC(=O)OC/C=C(C)/C=C/C=C(C)/C=C/C1=C(C)CCCC1(C)C
[1]
  outcome: inactive

## N#CCCNCCC#N
[1]
  outcome: inactive

## Cc1ccc(C(C)(C)O)cc1
[1]
  outcome: inactive

## CC(CCO)CC(C)(C)C (centres undefined)
[1]
  outcome: inactive

## C=C(C)C(=O)OCCC(F)(F)C(F)(F)C(F)(F)C(F)(F)C(F)(F)C(F)(F)C(F)(F)C(F)(F)F
[2]
  outcome: inactive
[3]
  outcome: inactive
[4]
  outcome: inactive
[5]
  outcome: inactive
[6]
  outcome: inactive
[7]
  outcome: inactive
[8]
  outcome: inactive
[9]
  outcome: inactive
[10]
  outcome: inactive
[11]
  outcome: inactive
[12]
  outcome: inactive
[13]
  outcome: inactive
[15]
  outcome: inactive

## CCCCCCOC(C)=O
[1]
  outcome: inactive

## C[C@]12CC[C@@H]3c4ccc(O)cc4CC[C@H]3[C@@H]1CC[C@@H]2O
[2]
  outcome: inactive
[3]
  outcome: inactive
[16]
  AC50: 13.7 µM (active)
[5]
  AC50: 12.4 µM (active)
[6]
  outcome: inactive
[7]
  outcome: inactive
[8]
  AC50: 8.9 µM (active)
[9]
  outcome: inactive
[10]
  outcome: inactive
[11]
  outcome: inactive
[12]
  outcome: inactive
[17]
  outcome: inactive
[18]
  outcome: inactive
[13]
  outcome: inactive
[15]
  outcome: inactive

## C/C=C(\C)C(=O)OC/C=C(\C)CCC=C(C)C
[1]
  outcome: inactive
